Source: PubChem BioAssay AID651551 (Sanford-Burnham Center for Chemical Genomics, 2012)

Target: PEG-3 (UniProt Q6IN02)
Assay: GAPDH versus PEG-3 reporter suppression – cell-based, luminescence, counter-screen for PEG-3 promoter inhibitor project, SAR follow-up (AID 651551)
Conditions: HeLa PEG-Prom / GAPDH luciferase reporter, 6 or 24 h, run 3, 24 h; at 99 µM (top of the series)

SMILES | inhibition % (higher = more inhibition) [%]
Cc1cc(NC(=O)c2ccccc2C)n(-c2nc3ccccc3[nH]2)n1 | 38
CCCn1nc(C(=O)Nc2nc(-c3ccccn3)cs2)c2ccccc2c1=O | 40.8
Cc1cc(NC(=O)c2ccccc2C(F)(F)F)n(-c2nc3ccccc3[nH]2)n1 | 94.1
Cc1nc(NC(=O)c2ccccc2)sc1-c1csc(Nc2cccc(Cl)c2C)n1 | -61.4
COc1ccc(-n2nc(C(=O)NCC(=O)Nc3cccc(OC)c3)c3ccccc3c2=O)cc1 | 8.99
Cc1cc(NC(=O)c2cccc(C)c2C)n(-c2nc3ccccc3[nH]2)n1 | 3.97
CCCn1nc(C(=O)Nc2nc3ccccc3s2)c2ccccc2c1=O | 16.5
O=C(Nc1nc2ccccc2s1)c1nn(-c2ccccc2)c(=O)c2ccccc12 | -21.2
Cc1cc(NC(=O)c2ccccc2)n(-c2nc3ccccc3[nH]2)n1 | 79.1
CCn1cc(C(=O)NCc2ccco2)c(=O)c2cc(S(=O)(=O)N3CCCC3)ccc21 | 46.7
Cc1nc(NC(=O)c2ccccc2)sc1-c1csc(Nc2ccccc2Cl)n1 | -104
O=C(Nc1nccs1)c1nn(-c2ccccc2)c(=O)c2ccccc12 | 29.1
O=C(Nc1nc(-c2ccccc2)cs1)c1nn(-c2ccccc2)c(=O)c2ccccc12 | 11.5
Cc1ccc(Cl)cc1Nc1nc(-c2sc(NC(=O)c3ccco3)nc2C)cs1 | -26.2
COc1ccc(-n2nc(C(=O)NCC(=O)Nc3ccc(OC)c(OC)c3)c3ccccc3c2=O)cc1 | 34.1
CCCn1nc(C(=O)Nc2nc(-c3ccncc3)cs2)c2ccccc2c1=O | 44.6
COc1ccc(-n2nc(C(=O)NCC(=O)Nc3cc(OC)c(OC)c(OC)c3)c3ccccc3c2=O)cc1OC | 34.1
Cc1nc(NC(=O)c2ccccc2)sc1-c1csc(Nc2ccccc2)n1 | 76.8
COc1ccccc1Nc1nc(-c2sc(NC(=O)c3ccco3)nc2C)cs1 | 21.6
COCCCNC(=O)c1ccc(Cn2c(=O)c3ccccc3n(Cc3ccccc3C#N)c2=O)cc1 | 73.4
Cc1cc(NC(=O)c2ccccc2)n(-c2nc3ccccc3n2C)n1 | 3.97
COc1ccc(Cl)cc1Nc1nc(-c2sc(NC(=O)c3ccccc3)nc2C)cs1 | 60.5
CCn1nc(C(=O)Nc2nc(-c3ccccn3)cs2)c2ccccc2c1=O | 39.1
